The source of these data is PubChem BioAssay (NCI).

This is part of a sample that, as a whole, favours compounds with a hit. Of some 83,000 tested, about 20% had one in any assay.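 The endpoint reported here, percent growth, reads 100 for growth as untreated, 0 for no net growth and -100 for all cells dead.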 Values without a mark were called inactive. The source made the active and inactive calls. The calls were made as follows: active = growth percent below 10; inactive = the rest.

Holding throughout (experiment): NCI-60 one-dose screen, 48 h (100 = growth as untreated, 0 = no growth, -100 = all killed)
Common to all, as to conditions: 10 µM unless noted

Test [1] relates to HCT-15 colon.
The test system of test [2] is HT29 colon.
The test system of test [3] is SNB-75 CNS.
Test [4] concerns U251 CNS.
For test [5], the system named is PC-3 prostate.
For test [6], the system named is SK-MEL-5 melanoma.
Test [7] has as its system UACC-62 melanoma.
The subject of test [8] is LOX IMVI melanoma.
For test [9], the system named is SK-MEL-28 melanoma.
Test [10] relates to SK-MEL-2 melanoma.
The subject of test [11] is EKVX NSCLC.
Test [12] deals with SN12C renal.
Test [13] concerns UO-31 renal.
The subject of test [14] is TK-10 renal.
The test system of test [15] is ACHN renal.
The test system of test [16] is CAKI-1 renal.
The subject of test [17] is A498 renal.
The test system of test [18] is CCRF-CEM leukemia.
The test system of test [19] is MOLT-4 leukemia.
For test [20], the system named is SNB-19 CNS.

As to `O=C1/C(=C\c2cn(C(=O)c3ccc(Cl)cc3)c3ccccc23)c2ccccc2N1c1c(Cl)cccc1Cl`, the growth in test [1] was 66.3%; in [2], 103%; in [3], 82.3%; in test [4] it was 88.4%; in [5] it was 71.9%; in test [6], 107%. Moreover, the growth was 95.4% in test [7]; 97.7% in [8]; 113% in test [9]; 103% in test [10]; 97.8% in test [11]; 89.5% in [12]. The growth in test [13] was 77%; in test [14], 119%; in [15], 97.6%; in test [16] it was 86.4%; in test [17], 103%; in test [18] it was 111%. Besides, the growth in test [19] was 89.6%.
`CCOC(=O)CC(C)=N`: the growth in test [1] was 105%; in test [2], 103%; in test [3], 84%; in [20] it was 99.7%; in [5], 104%; in test [6], 100%. Also, the growth is 102% in [7]; 101% in [9]; 111% in test [10]; 103% in test [12]; 98.5% in test [13]; 109% in test [15]. Further, the results for the growth in test [16], in test [18] and in test [19] were 111%, 118% and 106%, respectively.
For the molecule `CCN1CCN(Cc2ccc(NC(=O)Nc3nc4ccc(Oc5ccnc(C(=O)NC)c5)cc4s3)cc2C(F)(F)F)CC1`, the growth in test [1] is -55.8% (active); in test [2], 1.79% (active); in test [3] it was -87.4% (active); in [4], -60.8% (active); in [5] it was -63.3% (active); in test [6] it was 19.8%. For the same molecule, the growth in test [7] was -92.7% (active); in [8] it was -78.9% (active); in test [9], -85.2% (active); in test [10], -22.8% (active); in test [11] it was 14.2%; in test [12], -75.4% (active). In addition, the growth was -80.5% (active) in [13]; -35.9% (active) in test [14]; -84.5% (active) in test [15]; -44.2% (active) in test [16]; -33.4% (active) in [17]; 0.0502% (active) in test [18].
On to `O=C1C2CC=CCC2C(=O)N1CNc1ccc(Cl)cc1` (stereo unspecified), for which the growth in test [1] is 89.6%; in [2], 96.3%; in test [3], 78.2%; in [4], 94.1%; in test [5], 76.9%; in test [6] it was 95%. In addition, the growth is 62.7% in test [7]; 77% in test [8]; 109% in test [9]; 94.2% in test [10]; 88.6% in test [11]; 90.8% in test [12]. Further, the growth in test [13] was 47%; in test [14], 107%; in test [15], 88.8%; in test [16] it was 90.2%; in test [17], 96.5%; in test [18], 120%. In addition, in test [19], the growth is 101%.
Consider `CC(=O)CC(C)(C)c1ccc(Cl)cc1`, for which the growth was 101% in test [1]; 98.1% in test [2]; 81.9% in test [3]; 98.7% in [4]; 93.6% in test [5]; 108% in [6]. Besides, the growth is 101% in [7]; 97.3% in test [8]; 115% in test [9]; 108% in [10]; 101% in test [11]; 97.7% in test [12]. Moreover, the growth in test [13] is 85.5%; in test [14], 114%; in test [15], 102%; in test [16], 90.2%; in test [17], 108%; in test [18], 101%. Moreover, in test [19], the growth was 100%.
As for `COC1=CC(=O)C(OC)=C(OC)C1=O`, the growth was 102% in [1]; 107% in test [2]; 90.1% in [3]; 100% in [4]; 98.1% in test [5]; 97.5% in test [6]. In addition, the growth in test [7] is 87.5%; in test [8] it was 84.6%; in test [9] it was 98.6%; in test [10], 99.3%; in test [11] it was 98.6%; in test [12], 101%. In addition, the growth in test [13] is 104%; in test [14] it was 115%; in test [15], 111%; in test [16], 95.4%; in test [17], 88.2%; in test [18], 31.9%. The growth in test [19] was -7.34% (active).
Consider `CN1CCN(Cc2ccc(NC(=O)c3[nH]ncc3Nc3ccnc4ccsc34)cc2)CC1`, for which the growth in test [1] was 66.4%; in test [2] it was 30.1%; in test [3], 20.5%; in test [4] it was 29.2%; in test [5], 34%; in [6], 38.4%. For the same molecule, the growth was 64.1% in [7]; 0.622% (active) in [8]; 54.9% in test [9]; 64.9% in [10]; 41.1% in [11]; 21.3% in test [12]. Also, the growth in test [13] was 44.5%; in test [14], 58.6%; in test [15], 13.5%; in [16] it was 59.3%; in test [17], 17%; in test [18], 11%. In test [19], the growth is 2.39% (active).
In the case of `CCCCCCCCCc1cc(CN2CCCCC2)c(O)c(CN2CCCCC2)c1`, the growth in [1] is 52.3%; in test [2] it was 40.5%; in test [3], 60.6%; in test [4], 45.1%; in [5], 53.7%; in test [6] it was 40%. Moreover, the growth in test [7] was 72.9%; in test [8], 48.6%; in test [9], 74%; in [10] it was 86.7%; in [11], 37.5%; in test [12], 71.9%. Further, the growth in test [13] is 44.1%; in test [14], 81.1%; in [15], 63.5%; in test [16], 57.7%; in [17], 75%; in test [18], 61.7%. Also, in test [19], the growth was 56%.
As for `Cc1cc2cc3cc(C)c(N(C)C)cc3nc2cc1N(C)C`, the growth in [1] was 71.6%; in test [2] it was 15.9%; in [3], 26.6%; in [4], 15.4%; in test [5], 4.41% (active); in test [6] it was 28.5%. The growth in test [7] is 58.5%; in test [8], 24%; in [9], 40.6%; in test [10], -31.8% (active); in [11], 34.6%; in [12] it was 15.3%. In addition, the growth in [13] was 59.1%; in test [14], -14.6% (active); in test [15], 39.1%; in [16] it was 43.7%; in test [17] it was 52.8%; in test [18], 17.3%. Besides, in [19], the growth is 29.1%.
